Data published in PubChem BioAssay (EPA / NIEHS).
Calls of active or inactive are those of the source. How the source made its calls: active means hit-call score of the fitted dose curve at least 0.9, where 1 is the maximum; inactive means score below 0.9.

What was measured:
Details in all cases: mRNA level, 48 h; actives raise or lower the signal
[1] = read-out: CYP2C9 (gene 1559); test: LTEA_HepaRG_CYP2C9: Life Technologies and Expression Analysis (LTEA) Assay for CYP2C9 using HepaRG (AID 2283484)
Summary of the method: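 Differentiated human HepaRG cells in serum-free induction medium were exposed 48 h to chemicals in 8-point half-log series from 100 uM (0.5% DMSO), in duplicate. CYP2C9 mRNA was measured by qRT-PCR, normalized to ACTB/GAPDH/POLR2A, with bidirectional fitting versus DMSO.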

[2] = read-out: CYP2E1 (gene 1571); test: LTEA_HepaRG_CYP2E1: Life Technologies and Expression Analysis (LTEA) Assay for CYP2E1 using HepaRG (AID 2283485)
Summary of the method: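 HepaRG cells, plated 48 h, then exposed 48 h in serum-free induction medium to eight half-log concentrations from 100 uM in 0.5% DMSO, duplicate. CYP2E1 mRNA by qRT-PCR, normalized to ACTB/GAPDH/POLR2A; bidirectional fit versus DMSO.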

[3] = read-out: CYP4A11 (gene 1579); test: LTEA_HepaRG_CYP4A11: Life Technologies and Expression Analysis (LTEA) Assay for CYP4A11 using HepaRG (AID 2283486)
Summary of the method: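 Readout is CYP4A11 transcript level by qRT-PCR, normalized to three housekeeping genes and fitted bidirectionally against 0.5% DMSO. Human HepaRG cells were treated 48 h, in duplicate, with an 8-point half-log series topping at 100 uM.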

[4] = read-out: Cytochrome P450 3A4 (Homo sapiens) (UniProt P08684); test: LTEA_HepaRG_CYP3A4: Life Technologies and Expression Analysis (LTEA) Assay for CYP3A4 using HepaRG (AID 2283487)
Summary of the method: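 HepaRG, 48 h exposure, 8-pt CRC from 100 uM (half-log), 0.5% DMSO, duplicates; serum-free induction medium. Readout: CYP3A4 mRNA, qRT-PCR, ACTB/GAPDH/POLR2A normalization. Bidirectional fit vs DMSO.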

[5] = read-out: DNA damage-inducible transcript 3 (DDIT3), DDIT3 (gene 1649); test: LTEA_HepaRG_DDIT3: Life Technologies and Expression Analysis (LTEA) Assay for DNA damage-inducible transcript 3 (DDIT3) using HepaRG (AID 2283488)
Summary of the method: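 HepaRG cells, 48 h after plating, exposed 48 h in serum-free induction medium to 8 half-log concentrations up to 100 uM in 0.5% DMSO, in duplicate. DDIT3 mRNA measured by TaqMan qRT-PCR, normalized to ACTB, GAPDH and POLR2A. Fitted bidirectionally against DMSO.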

[6] = read-out: Pro-epidermal growth factor (Homo sapiens) (UniProt P01133); test: LTEA_HepaRG_EGF: Life Technologies and Expression Analysis (LTEA) Assay for Epidermal growth factor (EGF) using HepaRG (AID 2283489)
Summary of the method: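 EGF transcript measured by Fluidigm TaqMan qRT-PCR with three housekeeping genes for normalization, 48 h after dosing HepaRG cultures in duplicate (top 100 uM, half-log steps, 0.5% DMSO vehicle). Gain or loss relative to DMSO fitted.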

[7] = read-out: Early growth response protein 1 (EGR1) transcription factor, EGR1 (gene 1958); test: LTEA_HepaRG_EGR1: Life Technologies and Expression Analysis (LTEA) Assay for Early growth response protein 1 (EGR1) transcription factor using HepaRG (AID 2283490)
Summary of the method: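 Differentiated HepaRG cells in serum-free induction medium exposed 48 hours, duplicate, to 8 half-log concentrations up to 100 uM in 0.5% DMSO. EGR1 mRNA measured by TaqMan qRT-PCR, normalized to ACTB, GAPDH, POLR2A; bidirectional fit versus DMSO.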

[8] = read-out: Ezrin (EZR), EZR (gene 7430); test: LTEA_HepaRG_EZR: Life Technologies and Expression Analysis (LTEA) Assay for Ezrin (EZR) using HepaRG (AID 2283491)
Summary of the method: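 Read-out is EZR transcript level by qRT-PCR, normalized to three housekeeping genes and fitted bidirectionally against the DMSO control. Human HepaRG cells received test chemicals for 48 h at eight half-log concentrations up to 100 uM in 0.5% DMSO.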

[9] = read-out: Cytochrome P450 3A7 (Homo sapiens) (UniProt P24462); test: LTEA_HepaRG_CYP3A7: Life Technologies and Expression Analysis (LTEA) Assay for CYP3A7 using HepaRG (AID 2283492)
Summary of the method: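 CYP3A7 transcript measured by qRT-PCR (ACTB, GAPDH, POLR2A normalization) after 48 h chemical exposure of HepaRG cells in duplicate. Eight half-log concentrations, maximum 100 uM, 0.5% DMSO vehicle; bidirectional curve fitting against DMSO baseline.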

[10] = read-out: CYP3A5 (gene 1577); test: LTEA_HepaRG_CYP3A5: Life Technologies and Expression Analysis (LTEA) Assay for CYP3A5 using HepaRG (AID 2283493)
Summary of the method: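 HepaRG cells, plated 48 h then in serum-free induction medium, dosed in duplicate for 48 h with eight half-log concentrations up to 100 uM in 0.5% DMSO. Gene mRNA by Fluidigm TaqMan qRT-PCR, normalized to ACTB, GAPDH, POLR2A.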

[11] = read-out: Fatty Acid-Binding Protein 1 (FABP1), FABP1 (gene 2168); test: LTEA_HepaRG_FABP1: Life Technologies and Expression Analysis (LTEA) Assay for Fatty Acid-Binding Protein 1 (FABP1) using HepaRG (AID 2283494)
Summary of the method: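 Differentiated human HepaRG cells exposed 48 h in serum-free induction medium to eight half-log concentrations up to 100 uM (0.5% DMSO), duplicate. FABP1 mRNA by qRT-PCR, normalised to ACTB, GAPDH, POLR2A; bidirectional fitting against DMSO.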

[12] = read-out: Cytochrome P450 4A22 (Homo sapiens) (UniProt Q5TCH4); test: LTEA_HepaRG_CYP4A22: Life Technologies and Expression Analysis (LTEA) Assay for Cytochrome P450 4A22 (CYP4A22) using HepaRG (AID 2283495)
Summary of the method: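 Gene expression measured by qRT-PCR against three housekeeping genes (ACTB, GAPDH, POLR2A), with gain or loss fitted relative to 0.5% DMSO vehicle. HepaRG cultures received 48 h chemical treatment, top concentration 100 uM, half-log steps, duplicate wells.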

[13] = read-out: Cytochrome P450 7A1 (Homo sapiens) (UniProt P22680); test: LTEA_HepaRG_CYP7A1: Life Technologies and Expression Analysis (LTEA) Assay for Cytochrome P450 7A1 (CYP7A1) using HepaRG (AID 2283496)
Summary of the method: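 HepaRG cells plated 48 h, then switched to serum-free induction medium and exposed in duplicate for 48 h to 8-point half-log series from 100 uM in 0.5% DMSO. CYP7A1 mRNA by qRT-PCR (TaqMan), normalized to ACTB/GAPDH/POLR2A; bidirectional fit versus DMSO.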

[14] = read-out: Glutathione S-Transferase (GSTA2), GSTA2 (gene 2939); test: LTEA_HepaRG_GSTA2: Life Technologies and Expression Analysis (LTEA) Assay for Glutathione S-Transferase (GSTA2) using HepaRG (AID 2283497)
Summary of the method: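 Differentiated human HepaRG cells were exposed in duplicate for 48 h in serum-free induction medium, 8 points from 100 uM top in half-log steps, 0.5% DMSO. GSTA2 mRNA was measured by TaqMan qRT-PCR, normalized to ACTB, GAPDH and POLR2A; bidirectional fit versus DMSO.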

[15] = read-out: Glutamate-cysteine ligase catalytic (GCLC), GCLC (gene 2729); test: LTEA_HepaRG_GCLC: Life Technologies and Expression Analysis (LTEA) Assay for Glutamate-cysteine ligase catalytic (GCLC) using HepaRG (AID 2283498)
Summary of the method: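 Differentiated HepaRG cells exposed 48 h in serum-free induction medium, eight-point half-log series topping at 100 uM in 0.5% DMSO, duplicates. GCLC mRNA by qRT-PCR normalized to ACTB, GAPDH and POLR2A, fitted bidirectionally versus DMSO.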

[16] = read-out: growth arrest and DNA damage 45 (GADD45G), GADD45G (gene 10912); test: LTEA_HepaRG_GADD45G: Life Technologies and Expression Analysis (LTEA) Assay for growth arrest and DNA damage 45 (GADD45G) using HepaRG (AID 2283499)
Summary of the method: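 GADD45G transcript level by qRT-PCR (housekeeping-normalized: ACTB, GAPDH, POLR2A) after 48 h chemical treatment of a single HepaRG lot in serum-free induction medium; eight-point half-log series up to 100 uM in 0.5% DMSO, duplicates, up- or down-regulation scored.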

[17] = read-out: Glutamate-cysteine ligase regulatory (GCLM), GCLM (gene 2730); test: LTEA_HepaRG_GCLM: Life Technologies and Expression Analysis (LTEA) Assay for Glutamate-cysteine ligase regulatory (GCLM) using HepaRG (AID 2283500)
Summary of the method: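 Differentiated HepaRG cells exposed 48 h in serum-free induction medium to eight half-log concentrations up to 100 uM (0.5% DMSO). GCLM mRNA by TaqMan qRT-PCR, normalized to ACTB, GAPDH and POLR2A; bidirectional fit versus DMSO.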

[18] = read-out: Glutathione S-transferase M3 (GSTM3), GSTM3 (gene 2947); test: LTEA_HepaRG_GSTM3: Life Technologies and Expression Analysis (LTEA) Assay for Glutathione S-transferase M3 (GSTM3) using HepaRG (AID 2283501)
Summary of the method: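 GSTM3 transcript levels came from Fluidigm TaqMan qRT-PCR normalized to three housekeeping genes, fitted in both directions against DMSO. HepaRG cultures received chemicals for 48 h in serum-free induction medium (0.5% DMSO), 8 half-log concentrations up to 100 uM, duplicate.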

[19] = read-out: Heat shock 70 kDa protein 1 (HSPA1A), gene 3303; test: LTEA_HepaRG_HSPA1A: Life Technologies and Expression Analysis (LTEA) Assay for Heat shock 70 kDa protein 1 (HSPA1A) using HepaRG (AID 2283502)
Summary of the method: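 Human HepaRG cells in serum-free induction medium were exposed in duplicate for 48 h to 8 half-log concentrations, highest 100 uM, in 0.5% DMSO. HSPA1A mRNA read by TaqMan qRT-PCR, normalized to ACTB, GAPDH, POLR2A, fitted bidirectionally against DMSO.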

[20] = read-out: Hypoxia-inducible factor 1-alpha (Homo sapiens) (UniProt Q16665); test: LTEA_HepaRG_HIF1A: Life Technologies and Expression Analysis (LTEA) Assay for Hypoxia-inducible factor 1 (HIF1A) Trancription factor using HepaRG (AID 2283503)
Summary of the method: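 Differentiated HepaRG cells in serum-free induction medium exposed 48 h, in duplicate, to 8-point half-log series from 100 uM in 0.5% DMSO. HIF1A mRNA measured by TaqMan qRT-PCR, normalized to ACTB/GAPDH/POLR2A, fitted bidirectionally versus DMSO.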

Measured: AC50

Chain of Hypoxia-inducible factor 1-alpha (Homo sapiens) (Q16665 whole entry, looked up): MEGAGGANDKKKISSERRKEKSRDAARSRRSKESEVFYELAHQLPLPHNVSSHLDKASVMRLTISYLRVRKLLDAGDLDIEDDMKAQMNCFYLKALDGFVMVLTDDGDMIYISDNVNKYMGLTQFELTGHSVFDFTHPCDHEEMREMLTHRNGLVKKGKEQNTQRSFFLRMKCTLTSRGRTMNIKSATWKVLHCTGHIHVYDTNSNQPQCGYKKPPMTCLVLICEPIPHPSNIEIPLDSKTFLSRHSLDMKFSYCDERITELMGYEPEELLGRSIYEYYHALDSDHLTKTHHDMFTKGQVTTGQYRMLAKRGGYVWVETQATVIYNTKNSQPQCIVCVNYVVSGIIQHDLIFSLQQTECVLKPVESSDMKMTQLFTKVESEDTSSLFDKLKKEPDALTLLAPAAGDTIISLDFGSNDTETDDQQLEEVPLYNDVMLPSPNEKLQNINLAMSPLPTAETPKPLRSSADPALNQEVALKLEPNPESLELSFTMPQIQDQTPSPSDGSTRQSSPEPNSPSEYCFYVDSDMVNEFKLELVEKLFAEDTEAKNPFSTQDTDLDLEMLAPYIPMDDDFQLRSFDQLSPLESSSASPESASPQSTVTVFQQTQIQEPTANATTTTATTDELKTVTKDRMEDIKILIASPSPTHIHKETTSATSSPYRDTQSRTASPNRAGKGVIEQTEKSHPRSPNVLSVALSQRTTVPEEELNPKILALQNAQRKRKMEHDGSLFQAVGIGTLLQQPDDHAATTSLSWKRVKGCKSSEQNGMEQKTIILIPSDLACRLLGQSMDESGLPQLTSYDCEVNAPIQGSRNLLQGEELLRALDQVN
Chain of Cytochrome P450 3A4 (Homo sapiens) (P08684 whole entry, looked up): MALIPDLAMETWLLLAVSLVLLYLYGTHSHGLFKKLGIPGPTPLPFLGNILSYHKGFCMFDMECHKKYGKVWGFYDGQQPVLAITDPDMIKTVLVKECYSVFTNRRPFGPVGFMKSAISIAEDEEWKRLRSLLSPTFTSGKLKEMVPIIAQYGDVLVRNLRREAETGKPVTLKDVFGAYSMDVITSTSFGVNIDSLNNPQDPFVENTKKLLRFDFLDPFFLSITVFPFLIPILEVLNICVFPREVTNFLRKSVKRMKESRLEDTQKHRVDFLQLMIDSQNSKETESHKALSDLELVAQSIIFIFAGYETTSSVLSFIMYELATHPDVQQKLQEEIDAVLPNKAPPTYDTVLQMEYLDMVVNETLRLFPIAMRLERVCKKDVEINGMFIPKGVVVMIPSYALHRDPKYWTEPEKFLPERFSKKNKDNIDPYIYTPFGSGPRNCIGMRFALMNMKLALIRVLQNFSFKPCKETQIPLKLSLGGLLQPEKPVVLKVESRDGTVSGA
Chain of Cytochrome P450 3A7 (Homo sapiens) (P24462 whole entry, looked up): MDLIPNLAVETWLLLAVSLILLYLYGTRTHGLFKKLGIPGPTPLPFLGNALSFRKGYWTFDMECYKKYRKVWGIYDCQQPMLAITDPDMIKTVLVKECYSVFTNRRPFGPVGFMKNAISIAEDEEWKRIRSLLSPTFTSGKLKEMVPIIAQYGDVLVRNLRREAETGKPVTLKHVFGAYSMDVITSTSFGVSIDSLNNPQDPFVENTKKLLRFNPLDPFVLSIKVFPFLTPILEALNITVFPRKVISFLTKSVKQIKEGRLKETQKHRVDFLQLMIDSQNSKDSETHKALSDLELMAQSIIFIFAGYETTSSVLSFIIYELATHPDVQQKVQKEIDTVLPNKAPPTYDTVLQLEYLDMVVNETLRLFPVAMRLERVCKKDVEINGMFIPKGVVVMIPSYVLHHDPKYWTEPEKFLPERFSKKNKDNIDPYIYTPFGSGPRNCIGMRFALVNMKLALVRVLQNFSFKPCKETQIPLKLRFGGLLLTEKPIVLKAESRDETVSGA

CCNc1ccccc1
inactive: [1] | [2] | [3] | [4] | [5] | [6] | [7] | [8] | [9] | [10] | [11] | [12] | [13] | [14] | [15] | [16] | [17] | [18] | [19] | [20]

Nc1ccc(Nc2ccccc2)cc1
inactive: [1] | [3] | [4] | [5] | [6] | [7] | [8] | [10] | [12] | [14] | [15] | [16] | [17] | [18] | [19]
active: [2] 71.2 µM | [9] 62.7 µM | [11] 50 µM | [13] 50 µM | [20] 50 µM
